Paper PMC4336329 (PLoS ONE, 2015)
In all, about 310,000 compounds went through this assay and about 14,000 (4.5%) showed an effect of 50% or more. Effects have a minus sign here. The entries come from a sample that favours strong results as a whole.

molecular target: human ether-à-go-go-related gene (hERG) potassium channel (human, UniProt Q12809); test: primary screen, population patch clamp on CHO cells stably expressing hERG; higher = less effect of the substance
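Also: peak tail current of the secondary pulse compared with the same well before compound.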

Sequence of human ether-à-go-go-related gene (hERG) potassium channel (Q12809 whole entry, looked up): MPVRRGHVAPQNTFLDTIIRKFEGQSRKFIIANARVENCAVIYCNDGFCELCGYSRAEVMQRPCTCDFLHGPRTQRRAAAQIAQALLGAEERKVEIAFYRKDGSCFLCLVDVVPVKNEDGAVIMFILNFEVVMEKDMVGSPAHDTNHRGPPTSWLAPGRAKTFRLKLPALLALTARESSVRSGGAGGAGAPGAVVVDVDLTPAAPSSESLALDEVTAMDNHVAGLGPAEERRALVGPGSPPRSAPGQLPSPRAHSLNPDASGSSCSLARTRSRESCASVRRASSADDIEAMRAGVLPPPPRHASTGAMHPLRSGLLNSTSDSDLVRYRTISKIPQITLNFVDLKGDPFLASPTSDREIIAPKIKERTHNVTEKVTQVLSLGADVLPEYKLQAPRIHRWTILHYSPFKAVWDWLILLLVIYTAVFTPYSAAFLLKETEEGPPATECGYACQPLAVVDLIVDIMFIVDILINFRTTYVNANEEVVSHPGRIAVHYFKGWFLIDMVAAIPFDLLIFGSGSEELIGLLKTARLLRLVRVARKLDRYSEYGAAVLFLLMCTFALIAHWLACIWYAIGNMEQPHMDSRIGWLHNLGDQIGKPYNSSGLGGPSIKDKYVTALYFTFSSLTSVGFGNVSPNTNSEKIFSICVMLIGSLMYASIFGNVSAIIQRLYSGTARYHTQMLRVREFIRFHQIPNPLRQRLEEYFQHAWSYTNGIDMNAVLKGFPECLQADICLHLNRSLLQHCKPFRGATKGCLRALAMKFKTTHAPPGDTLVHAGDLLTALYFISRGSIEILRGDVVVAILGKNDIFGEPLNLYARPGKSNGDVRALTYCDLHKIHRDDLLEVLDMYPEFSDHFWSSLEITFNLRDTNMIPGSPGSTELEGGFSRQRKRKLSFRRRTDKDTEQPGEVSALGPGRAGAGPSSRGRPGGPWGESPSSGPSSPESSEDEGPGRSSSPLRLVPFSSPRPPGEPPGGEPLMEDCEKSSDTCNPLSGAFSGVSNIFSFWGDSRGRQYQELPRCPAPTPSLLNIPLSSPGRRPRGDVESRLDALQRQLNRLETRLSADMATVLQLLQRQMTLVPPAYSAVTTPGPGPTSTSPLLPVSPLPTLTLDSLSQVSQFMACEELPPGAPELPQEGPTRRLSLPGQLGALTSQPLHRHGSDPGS

| SMILES | hERG current change (%, negative = inhibition) at 10uM |
| --- | --- |
| CCOC(=O)CC(=O)CSc1nc2c(sc(=S)n2-c2ccc(C)c(C)c2)c(=O)[nH]1 | -10.7% |
| C/C(=N\NC(=O)CSc1nc2ccccc2s1)c1ccco1 | 0.0885% |
| COc1cccc(NC(=O)NCCc2ccc(Cl)cc2)c1 | 9.47% |
| C=CCn1cnc2c(c1=O)c1nc3ccccc3nc1n2/N=C/c1cc(OC)c(OC)c(OC)c1 | -22.1% |
| Cn1c(C(=O)NCc2cccnc2)cc2sc(Cl)cc21 | -43.9% |
| CCOC(=O)N1CCN(C(=O)CN(c2cc(Cl)ccc2OC)S(=O)(=O)c2ccccc2)CC1 | -19.4% |
| CCOc1ccc(N2C(=O)/C(=C/c3cccs3)N(CC(=O)OC)C2=S)cc1 | -28% |
| CC(C)CCN1CCN(Cc2ccon2)CC1CCO (stereo not drawn) | 4.53% |
| O=C(Cc1noc2ccccc12)Nc1ccccn1 | 6.57% |
| CSc1ccc(CNC(=O)C2CCC(=O)N(CCc3cccc(F)c3)C2)cc1 (stereo not drawn) | -77.1% |
| CCC1CCCCN1CCCCOc1cccc(Cl)c1.O=C(O)C(=O)O (stereo not drawn) | -72% |
| Cc1ccc(CN2C3CCCC2CC(NC(=S)NCc2ccccc2)C3)cc1 (stereo not drawn) | -72.4% |
| O=C(Cc1ccc([N+](=O)[O-])cc1)N/N=C/c1cccnc1 | -9.63% |
| C=CCNc1oc(-c2ccco2)nc1S(=O)(=O)c1ccccc1 | -4.58% |
| O=C(Nc1cccnc1Cl)C1CCCN(c2ncnc3c2nc2n3CCCCC2)C1 (stereo not drawn) | -42% |
| CCC(CC(C)(C)O)C(=O)NNC(=S)Nc1ccccc1 (stereo not drawn) | 5.73% |
| CC(C)[N+]12CCC(CC1)C(C(O)(c1ccccc1)c1ccccc1)C2.[I-] (stereo not drawn) | 16.9% |
| Cc1ccc2c(c1)N(C(=O)CCC(=O)NCCCN1CC(C)CC(C)C1)CCO2 (stereo not drawn) | -56.2% |
| COc1ccc(-n2ncc(C(=O)N3CCN(c4ccc(F)cc4)CC3)c2C)cc1 | -22.6% |
| O=C(c1ccccn1)N1N=C2/C(=C/c3ccccc3)CCCC2C1c1ccccc1 (stereo not drawn) | -37.1% |
| CCSc1nc2c(c(=O)[nH]1)C(C(C)C)C(C#N)=C(N)O2 (stereo not drawn) | 5.71% |
| COc1ccccc1CN1CCCCC1C(=O)O (stereo not drawn) | 9.48% |
| CC(=O)N/C(=C/c1ccc2c(c1)OCO2)C(=O)NCCCO | 23.3% |
| Cc1ccc(CN2CCN(CC(=O)N/N=C/c3c[nH]c4ccccc34)CC2)cc1 | -36.3% |
| Cc1cc(N2CCN(c3ccccc3)CC2)nc(-n2nc(C)cc2C)n1 | -63.2% |
| CC(C)Oc1cccc(C(=O)NC(=S)Nc2ccccc2)c1 | -7.26% |
| O=C(c1ccco1)N1CCN(C2CC(=O)N(c3ccc(F)c(Cl)c3)C2=O)CC1 (stereo not drawn) | -14.2% |

| SMILES | hERG current change (%, negative = inhibition) at 10uM |
| --- | --- |
| CC(=O)Nc1ccccc1NC(=O)C/C(C)=N/NC(=O)Cc1cccc2ccccc12 | 10.8% |
| CN1CCc2c(sc(NC(=O)c3ccc(C(=O)c4ccccc4)cc3)c2C(N)=O)C1.Cl | 11.5% |
| COc1ccccc1CNC(=O)c1cccs1 | 3.82% |
| CCc1cccc(OCCOCCN2CCCC2)c1.O=C(O)C(=O)O | -46.1% |
| CCN(CC(=O)NCc1cccs1)C(=O)CCc1c[nH]c2ccccc12 | -17.6% |
| COc1ccc(-c2nc3ccc(C)cn3c2NCc2ccc3c(c2)OCO3)cc1 | -34.1% |
| CC(C)OC(=O)c1cc2c(ccn2-c2ccc(F)cc2)n1CC(=O)N1CCN(C(=O)c2ccco2)CC1 | -69.2% |
| CCN1CCN(C(=O)c2ccc(Cl)c(S(=O)(=O)N3CCCCCC3)c2)CC1.Cl | -60.9% |
| CCN(CC)C(=O)c1c(NC(=O)c2ccccc2)sc(C)c1C | -6.01% |
| COCCN1CCN(Cc2nc(C3(c4ccc(C)cc4)CCCC3)no2)CC1 | -9.3% |
| CN1/C(=C\P(=O)(N(C)C)N(C)C)C(C)(C)c2ccccc21 | -6.64% |
| COc1cccc(CC2(CO)CCCN(Cc3cc4ccccc4[nH]3)C2)c1 (stereo not drawn) | -37.5% |
| Cc1nc(-c2ccc(C(=O)Nc3cccc(Br)c3)cc2)cs1 | 7.02% |
| Cc1cc2nc(-c3ccc4c(c3)CCC4)ccn2n1 | -2.72% |
| COC(=O)c1c(C)[nH]c(C(=O)CN(C)CC(=O)Nc2cccc(F)c2)c1C | -22.2% |
| Cc1ccc(NC(=S)N(CCCN2CCCC2)Cc2cccn2Cc2ccc(Cl)cc2)cc1 | -22.9% |
| Cc1ccc(Nc2nnc(SCc3ccccc3)s2)cc1 | 11.9% |
| COc1cc(SC)ccc1C(=O)Nc1ccc2c(c1)OCCO2 | -18.4% |
| CCN(CC(=O)NC(=O)Nc1ccccc1F)Cc1ccccc1 | 12.4% |
| C=CCn1c(COc2ccccc2)nnc1SCC(=O)O | -3.46% |
| COc1ccc(CCNC2CCCCCC2)cc1 | -4.62% |
| COC(=O)CC1SC(=O)NC1=Nc1ccc(OC)cc1 (stereo not drawn) | 1.66% |
| COCCCNCCOCCOc1ccc(Cl)cc1Br.O=C(O)C(=O)O | -51.9% |
| O=C(CN1CCN(Cc2ccccc2)CC1)Nc1cccc(S(=O)(=O)N2CCCCCC2)c1 | -76.3% |
| CC(=O)N1CCC(N(C(=O)Nc2ccc(C)c(C)c2)C2CCCC2)CC1 | -31.2% |
| O=C(O)C(=O)O.O=C(c1ccco1)N1CCN(Cc2cccc3ccccc23)CC1 | -24.3% |
| CCOc1ccc(C(=O)Nc2cccc(-c3ccc4nncn4n3)c2)cc1 | 12.5% |
